Here are results for 15 compounds from PubChem BioAssay (EPA / NIEHS).

SMILES strings stand for the structures. Values joined by “and” are separate entries in the source; they are usually repeats but may differ in a detail not shown here. Identical values can stand only once. Inconclusive results are not listed. More than one record can exist for a structure, and the calls need not agree. Active and inactive are the calls of the source. How the source made its calls: active means hit-call score of the fitted dose curve at least 0.9, where 1 is the maximum; inconclusive means response in the unintended direction; inactive means score below 0.9.

Test [1] can be described thus: TOX21_p53_BLA_p2_viability: Viability Assessment in the Tox21 HCT-116 p53 Agonism Beta-lactamase Assay, Phase 2 (AID 2283591).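 Further: compound exposure lasted 16 h at 37 °C; actives lower the ATP signal meaning cytotoxicity.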 The essentials: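 Cytotoxicity readout: CellTiter-Glo ATP luminescence, 30 min at room temperature, after the beta-lactamase read. Cells were HCT116 exposed 16 h at 37C to compounds pin-transferred at 217-fold dilution from DMSO stocks.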
Test [2] has as its target Cellular tumor antigen p53 (Homo sapiens) (UniProt P04637). Kind of test: TOX21_p53_BLA_p2_ratio: Tox21 HCT-116 p53 Agonism Beta-lactamase Assay, Ratio, Phase 2 (AID 2283592). The essentials: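 In this cell-based reporter format, HCT116 cells were dosed with chemicals delivered from DMSO by 217-fold dilution and incubated 16 h at 37C. Emission at 460 and 530 nm after 2 h CCF4-AM loading provided the ratio, fitted upward versus DMSO.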

Test [3] in a line: TOX21_p53_BLA_p3_viability: Viability Assessment in the Tox21 HCT-116 p53 Agonism Beta-lactamase Assay, Phase 3 (AID 2283593).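 Further: cells exposed to compound for 16 h before reading.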 An outline of the steps: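 Cellular ATP was quantified by CellTiter-Glo luminescence, read after 30 min at room temperature. Beforehand, HCT116 cells (4000/well) received compound 5 h post-seeding, 217-fold diluted from DMSO, then incubated 16 h at 37C.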

A short description of test [4]: TOX21_p53_BLA_p4_viability: Viability Assessment in the Tox21 HCT-116 p53 Agonism Beta-lactamase Assay, Phase 4 (AID 2283597).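 Further: hits lower the luminescence signal meaning cytotoxicity.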 The essentials:
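We seeded HCT116 p53 reporter cells at 4000/well and waited 5 h. We then added compounds in DMSO at a 217-fold dilution and incubated for 16 h. Viability was read as CellTiter-Glo luminescence after 30 min at RT.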

Test [5] has as its target Cellular tumor antigen p53 (Homo sapiens) (UniProt P04637). Kind of test: TOX21_p53_BLA_p5_ratio: Tox21 HCT-116 p53 Agonism Beta-lactamase Assay, Ratio, Phase 5 (AID 2283599). The essentials: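 Beta-lactamase reporter ratio (blue 460 nm over green 530 nm, 405 nm excitation) after 2 h CCF4-AM loading, in HCT-116 cells exposed 16 h at 37 C to compounds pinned at 217-fold dilution. Increases relative to DMSO baseline scored.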

Test [6] in a line: TOX21_p53_BLA_p5_viability: Viability Assessment in the Tox21 HCT-116 p53 Agonism Beta-lactamase Assay, Phase 5 (AID 2283600). The essentials:
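Compounds, pinned from DMSO at 217-fold dilution, were left on the cells for 16 h. The viability endpoint was ATP content measured by CellTiter-Glo luminescence, where falling signal reflects cytotoxicity.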

Test [7] concerns the target Cellular tumor antigen p53 (Homo sapiens) (UniProt P04637). Kind of test: TOX21_p53_BLA_p4_ratio: Tox21 HCT-116 p53 Agonism Beta-lactamase Assay, Ratio, Phase 4 (AID 2283601). The essentials:
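Signal is the blue/green (460nm/530nm) ratio of cleaved versus uncleaved CCF4-AM substrate, read after 2 h substrate loading. Cells were HCT116 carrying the p53-responsive beta-lactamase reporter, dosed 16 h at 37C, 5% CO2; CellTiter-Glo measured in parallel.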

Test [8] has the same target. Kind of test: TOX21_p53_BLA_p3_ratio: Tox21 HCT-116 p53 Agonism Beta-lactamase Assay, Ratio, Phase 3 (AID 2283596). The essentials: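 HCT116 p53-bla cells (4000/well) given compound in DMSO (217-fold dilution) after 5 h, incubated 16 h at 37C. CCF4-AM substrate 2 h at room temperature; 460/530 nm emission ratio, gain fitted against DMSO.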

Sequence of Cellular tumor antigen p53 (Homo sapiens) (P04637 whole entry, looked up): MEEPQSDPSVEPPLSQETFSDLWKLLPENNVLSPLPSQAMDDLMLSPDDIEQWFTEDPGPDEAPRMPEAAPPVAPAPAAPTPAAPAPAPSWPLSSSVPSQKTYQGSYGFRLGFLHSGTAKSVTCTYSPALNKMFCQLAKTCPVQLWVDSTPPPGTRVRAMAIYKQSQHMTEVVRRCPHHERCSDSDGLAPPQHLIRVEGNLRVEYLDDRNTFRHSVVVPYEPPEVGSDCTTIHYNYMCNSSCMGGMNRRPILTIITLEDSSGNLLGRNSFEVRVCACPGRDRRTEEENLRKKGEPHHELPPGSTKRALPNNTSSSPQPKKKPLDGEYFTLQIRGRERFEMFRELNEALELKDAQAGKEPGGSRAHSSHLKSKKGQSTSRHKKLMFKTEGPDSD

Turning to `CCOC(=O)c1ccc(OCCN2C[C@H](O)[C@@H](O)[C@H](O)[C@H]2CO)cc1`, the compound was classed as inactive in test [1], in test [2] and in test [3].
With `O=C(O)c1ccc(S(=O)(=O)N(Cl)Cl)cc1`, the call in test [1], in test [2], in test [3], in test [4], in test [5] and in test [6] was inactive. In addition, the outcome in test [7] was inactive. Besides, in test [2], the half-maximal activity concentration (AC50) was 64.5 µM (active).
With `C[N+]1(CC2COC(c3ccccc3)(c3ccccc3)O2)CCCCC1` (configuration not stated), the compound was called inactive in test [1], in test [2], in test [3], in test [8] and in test [4].
With `O=C(CCCCCCC(=O)Nc1ccccc1)NO`, the compound was classed as inactive in test [1], in test [3], in test [8] and in test [6]. Besides, the AC50 in test [2] is 420 nM (active) and 686 nM (active); in test [8], 0.874 µM (active); in test [4], 4.47 µM (active) and 7.11 µM (active); in test [5], 1.08 µM (active) and 842 nM (active); in test [7], 904 nM (active) and 534 nM (active).
Turning to `N/C(=N\N=Cc1ccc(Cl)cc1)NN=Cc1ccc(Cl)cc1`, the compound was called inactive in test [1], in test [2], in test [4] and in test [5]. Further, the AC50 in test [3] is 42.7 µM (active); in test [8] it was 37.6 µM (active).
In the case of `CC(=O)Nc1ccccc1C`, the result in test [1], in test [2], in test [3], in test [8], in test [4] and in test [5] was inactive.
Consider `C[C@@H](O)[C@H]1C(=O)N2C(C(=O)O)=C(SCCN=CN)C[C@H]12`, for which the compound was called inactive in test [1], in test [2], in test [3], in test [8], in test [4] and in test [5].
In the case of `Nc1cc(S(=O)(=O)O)ccc1O`, the outcome in test [1], in test [2], in test [3], in test [8], in test [4] and in test [5] was inactive.
In the case of `CO[C@H]1C[C@@H]2CC[C@@H](C)[C@@](O)(O2)C(=O)C(=O)N2CCCC[C@H]2C(=O)O[C@H]([C@H](C)C[C@@H]2CC[C@@H](O)[C@H](OC)C2)CC(=O)[C@H](C)/C=C(\C)[C@@H](O)[C@@H](OC)C(=O)[C@H](C)C[C@H](C)\C=C/C=C/C=C/1C`, the half-maximal activity concentration (AC50) in test [1] was 18.1 µM (active) and 20.6 µM (active); in test [2], 29.7 µM (active); in test [3], 33.3 µM (active) and 22.4 µM (active); in test [8] it was 41 µM (active) and 40.8 µM (active); in test [4], 17.5 µM (active) and 17.7 µM (active); in test [5] it was 35.1 µM (active) and 34.8 µM (active). The concentration at half-maximal activity (AC50) in test [6] was 23.7 µM (active) and 23.9 µM (active); in test [7], 21.7 µM (active) and 20.8 µM (active). Moreover, in test [2], the outcome was inactive.
Take `C=Cc1ccc(S(=O)(=O)O)cc1`: the call in test [1], in test [2], in test [3], in test [8], in test [4] and in test [5] was inactive. Further, the outcome in test [6] and in test [7] was inactive. Also, the concentration at half-maximal activity (AC50) in test [4] is 46.1 µM (active).
Take `Oc1cccc(O)c1O`: the compound was classed as inactive in test [1], in test [2], in test [3], in test [8], in test [4] and in test [5]. Also, the call in test [6] and in test [7] was inactive. The concentration at half-maximal activity (AC50) in test [2] was 75.6 µM (active).
As to `Cc1c(C)c2c(c(C)c1OC(=O)CCC(=O)O)CC[C@@](C)(CCC[C@H](C)CCC[C@H](C)CCCC(C)C)O2`, the compound was called inactive in test [1], in test [2], in test [8], in test [4], in test [5] and in test [6]. The AC50 in test [3] is 46.5 µM (active) and 41.2 µM (active); in test [8], 67.7 µM (active).
Turning to `COC(=O)C1=C(C)NC(C)=C(C(=O)OC)C1c1ccccc1[N+](=O)[O-]`, the outcome in test [1], in test [2], in test [3], in test [8], in test [4] and in test [5] was inactive. The outcome in test [6] and in test [7] was inactive. The AC50 in test [3] was 38.3 µM (active).
Take `COC(=O)[C@H]1[C@H]2C[C@@H]3c4[nH]c5ccccc5c4CCN3C[C@H]2C[C@@H](OC(=O)c2cc(OC)c(OC)c(OC)c2)[C@@H]1OC`: the outcome in test [1], in test [2], in test [3], in test [8], in test [4] and in test [5] was inactive. Moreover, the result in test [6] and in test [7] was inactive. The concentration at half-maximal activity (AC50) was 6.8 µM (active) in test [4] and 15.7 µM (active) in test [7].
For `O=[N+]([O-])c1cccc(C(F)(F)F)c1`, the outcome in test [1], in test [2], in test [3] and in test [8] was inactive.

The AC50 is the concentration giving half of the maximal activity seen.
